Measured values published in the supplement of paper PMC7393113.
Where a name gives a salt, the structure may show the parent alone. ± gives the standard deviation of the averaged measurements.

Tested on: iBMDM (immortalised mouse bone-marrow-derived macrophages), LPS-stimulated
Assay: mitochondrial superoxide (MitoSOX fluorescence) fold increase over unstimulated control; higher = more LPS-induced mitochondrial ROS (less inhibition)
Conditions: inhibitor concentration: 500 nM; LPS: 100 ng/ml; time after LPS: 1 h
Procedure, shortened: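 Mitochondrial superoxide values are mean fold induction compared with untreated macrophages. Triplicate wells of immortalised mouse bone-marrow-derived macrophages in phenol-red-free 1% FCS/DMEM received kinase inhibitors (500 nM) for 30 min, then 1 μM MitoSox for 10 min, then LPS (100 ng/ml). Fluorescence (510/580 nm) was taken every 60 min for 4 h.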

| SMILES | mitochondrial superoxide |
| --- | --- |
| O=C(O)c1ccc(Nc2ncc3c(n2)-c2ccc(Cl)cc2C(c2c(F)cccc2F)=NC3)cc1 | 1.37 ± 0.045 |
| C=CCc1ccc(O)c(-c2ccc(O)c(CC=C)c2)c1 [Honokiol] | 1.24 ± 0.031 |
| CN(C)c1ccc(-c2nc3ncc(Cl)c(N4CCN(CC(=O)Nc5nccs5)CC4)c3[nH]2)cc1 | 1.21 ± 0.037 |
| Cc1cn(-c2cc(NC(=O)c3ccc(C)c(Nc4nccc(-c5cccnc5)n4)c3)cc(C(F)(F)F)c2)cn1 [Nilotinib (AMN-107)] | 1.45 ± 0.049 |
| COc1cc2c(Nc3ccc(NC(=O)c4ccccc4)cc3)ncnc2cc1OCCCN1CCOCC1 | 1.34 ± 0.06 |
| Cn1cnc(=N)c2[nH]cnc21 [3-Methyladenine] | 1.25 ± 0.078 |
| CC(C)N(CCC(=O)c1ccc2ccccc2c1)Cc1ccccc1 | 1.31 ± 0.017 |
| Cc1ncc(-c2ccnc(Nc3ccc(S(C)(=O)=O)cc3)n2)n1C(C)C | 1.36 ± 0.052 |
| C[C@]1(O)C[C@@H](c2nc(-c3ccc4ccc(-c5ccccc5)nc4c3)c3c(N)nccn32)C1 [OSI-906 (Linsitinib)] | 1.45 ± 0.18 |
| C=CC(=O)Nc1cc2c(Nc3ccc(F)c(Cl)c3)ncnc2cc1OCCCN1CCOCC1 [Canertinib (CI-1033)] | 1.59 ± 0.093 |
| COc1cc2ncc(-c3ccccc3)nc2cc1OC [Tyrphostin AG 1296] | 1.469 ± 0.014 |
| O=C(NOCC(O)CO)c1cc(Br)c(F)c(F)c1Nc1ccc(I)cc1F (stereo not given) | 1.31 ± 0.033 |
| Cc1ccc(NC(=O)c2ccc(CN3CCN(C)CC3)cc2)cc1Nc1nccc(-c2cccnc2)n1 [Imatinib Mesylate (STI571)] | 1.626 ± 0.013 |
| CNC(=O)c1ccc(-c2cnc3ncc(Cc4ccc5ncccc5c4)n3n2)cc1F | 1.12 ± 0.033 |
| NC(=O)Nc1sc(-c2ccc(F)cc2)cc1C(N)=O | 1.15 ± 0.055 |
| Cn1cnc(-c2cc3nccc(Oc4ccc(NC(=S)NC(=O)Cc5ccccc5)cc4F)c3s2)c1 | 1.06 ± 0.021 |
| C=CC(=O)Nc1cccc(Oc2nc(Nc3ccc(N4CCN(C)CC4)cc3)ncc2Cl)c1 | 1.54 ± 0.047 |
| COc1cc2ncnc(Oc3cccc(NC(=O)Nc4cc(C(C)(C)C(F)(F)F)on4)c3)c2cc1OC | 1.36 ± 0.027 |
| Cc1ccc(Nc2nccc(N(C)c3ccc4c(C)n(C)nc4c3)n2)cc1S(N)(=O)=O [Pazopanib] | 1.19 ± 0.042 |
| Oc1ccc(-c2nc(-c3ccc(F)cc3)c(-c3ccncc3)[nH]2)cc1 | 1.32 ± 0.13 |
| COc1cc2nccc(Oc3ccc(NC(=O)C4(C(=O)Nc5ccc(F)cc5)CC4)cc3)c2cc1OC | 1.41 ± 0.041 |
| CC(C)(C)c1nc(-c2cccc(NS(=O)(=O)c3c(F)cccc3F)c2F)c(-c2ccnc(N)n2)s1 | 1.25 ± 0.046 |
| N#CCNC(=O)c1ccc(-c2ccnc(Nc3ccc(N4CCOCC4)cc3)n2)cc1 | 1.05 ± 0.071 |

Same assay, conditions: inhibitor concentration: 500 nM; LPS: 100 ng/ml; time after LPS: 2 h

| SMILES | mitochondrial superoxide |
| --- | --- |
| Cc1cc(CN2CCN(c3c(Br)cnc4nc(-c5ccc(N6CCN(C)CC6)cc5)[nH]c34)CC2)no1 | 1.4 ± 0.019 |
| COc1cc2nccc(Oc3ccc(NC(=O)NC4CC4)c(Cl)c3)c2cc1C(N)=O [Lenvatinib (E7080)] | 1.71 ± 0.053 |
| Cn1cc(-c2ccc3ncc(Cc4ccc5ncccc5c4)n3n2)cn1 | 1.34 ± 0.053 |
| C[C@@H]1CN(CC(=O)Nc2ccc3c(c2)Cc2cccc(-c4cc(=O)cc(N5CCOCC5)o4)c2S3)C[C@H](C)O1 | 1.31 ± 0.059 |
| Cc1nc(NC(=O)N2CCC[C@H]2C(N)=O)sc1-c1csc(C(C)(C)C)n1 | 1.43 ± 0.015 |
| CCn1c(N)c(C(=O)NC)c(=O)c2ccc(C#CC(C)(O)COC)nc21 (stereo not given) | 1.22 ± 0.042 |
| C[C@@H]1COCCN1c1cc(C2(S(C)(=O)=O)CC2)nc(-c2cccc3[nH]ccc23)n1 | 1.244 ± 0.0093 |
| O=C(c1ccc(/C=C/c2n[nH]c3ccccc23)cc1)N1CCNCC1 | 1.19 ± 0.067 |
| O=C(/C=C/c1ccc(O)c(O)c1)c1ccc(O)cc1O [Butein] | 1.65 ± 0.067 |
| C=CC(=O)Nc1ccc2ncnc(Nc3ccc(OCc4cccc(F)c4)c(Cl)c3)c2c1 | 1.204 ± 0.0092 |
| CC1(C)CNc2cc(NC(=O)c3cccnc3NCc3ccncc3)ccc21 [Motesanib Diphosphate (AMG-706)] | 1.63 ± 0.12 |
| COc1cc2ncnc(Nc3ccc(Cl)cc3F)c2cc1OC | 1.24 ± 0.037 |
| Cc1c(NC(=O)OC[C@@H]2COCCN2)cn2ncnc(Nc3ccc4c(cnn4Cc4cccc(F)c4)c3)c12 | 1.74 ± 0.077 |
| Cc1cnc(-c2cnc(NCCNc3ccc(C#N)cn3)nc2-c2ccc(Cl)cc2Cl)[nH]1 | 1.09 ± 0.041 |
| O=C(O)c1ccc(Nc2ncc3c(n2)-c2ccc(Cl)cc2C(c2c(F)cccc2F)=NC3)cc1 | 1.45 ± 0.044 |
| C=CCc1ccc(O)c(-c2ccc(O)c(CC=C)c2)c1 [Honokiol] | 1.31 ± 0.1 |
| CN(C)c1ccc(-c2nc3ncc(Cl)c(N4CCN(CC(=O)Nc5nccs5)CC4)c3[nH]2)cc1 | 1.278 ± 0.0079 |
| Cc1cn(-c2cc(NC(=O)c3ccc(C)c(Nc4nccc(-c5cccnc5)n4)c3)cc(C(F)(F)F)c2)cn1 [Nilotinib (AMN-107)] | 1.53 ± 0.07 |
| COc1cc2c(Nc3ccc(NC(=O)c4ccccc4)cc3)ncnc2cc1OCCCN1CCOCC1 | 1.44 ± 0.069 |

| SMILES | mitochondrial superoxide |
| --- | --- |
| Cn1cnc(=N)c2[nH]cnc21 [3-Methyladenine] | 1.34 ± 0.12 |
| CC(C)N(CCC(=O)c1ccc2ccccc2c1)Cc1ccccc1 | 1.44 ± 0.11 |
| Cc1ncc(-c2ccnc(Nc3ccc(S(C)(=O)=O)cc3)n2)n1C(C)C | 1.46 ± 0.063 |
| C[C@]1(O)C[C@@H](c2nc(-c3ccc4ccc(-c5ccccc5)nc4c3)c3c(N)nccn32)C1 [OSI-906 (Linsitinib)] | 1.51 ± 0.21 |
| C=CC(=O)Nc1cc2c(Nc3ccc(F)c(Cl)c3)ncnc2cc1OCCCN1CCOCC1 [Canertinib (CI-1033)] | 1.55 ± 0.14 |
| COc1cc2ncc(-c3ccccc3)nc2cc1OC [Tyrphostin AG 1296] | 1.47 ± 0.017 |
| O=C(NOCC(O)CO)c1cc(Br)c(F)c(F)c1Nc1ccc(I)cc1F (stereo not given) | 1.3 ± 0.054 |
| Cc1ccc(NC(=O)c2ccc(CN3CCN(C)CC3)cc2)cc1Nc1nccc(-c2cccnc2)n1 [Imatinib Mesylate (STI571)] | 1.76 ± 0.045 |
| CNC(=O)c1ccc(-c2cnc3ncc(Cc4ccc5ncccc5c4)n3n2)cc1F | 1.36 ± 0.16 |
| NC(=O)Nc1sc(-c2ccc(F)cc2)cc1C(N)=O | 1.2 ± 0.045 |
| Cn1cnc(-c2cc3nccc(Oc4ccc(NC(=S)NC(=O)Cc5ccccc5)cc4F)c3s2)c1 | 1.14 ± 0.057 |
| C=CC(=O)Nc1cccc(Oc2nc(Nc3ccc(N4CCN(C)CC4)cc3)ncc2Cl)c1 | 1.71 ± 0.056 |
| COc1cc2ncnc(Oc3cccc(NC(=O)Nc4cc(C(C)(C)C(F)(F)F)on4)c3)c2cc1OC | 1.562 ± 0.0063 |
| Cc1ccc(Nc2nccc(N(C)c3ccc4c(C)n(C)nc4c3)n2)cc1S(N)(=O)=O [Pazopanib] | 1.13 ± 0.082 |
| Oc1ccc(-c2nc(-c3ccc(F)cc3)c(-c3ccncc3)[nH]2)cc1 | 1.41 ± 0.13 |
| COc1cc2nccc(Oc3ccc(NC(=O)C4(C(=O)Nc5ccc(F)cc5)CC4)cc3)c2cc1OC | 1.43 ± 0.017 |
| CC(C)(C)c1nc(-c2cccc(NS(=O)(=O)c3c(F)cccc3F)c2F)c(-c2ccnc(N)n2)s1 | 1.43 ± 0.054 |
| N#CCNC(=O)c1ccc(-c2ccnc(Nc3ccc(N4CCOCC4)cc3)n2)cc1 | 1.17 ± 0.017 |
